In assay [1] the target is T1, Aspartate--tRNA(Asp/Asn) ligase (Mycobacterium tuberculosis (strain ATCC 25618 / H37Rv)) (UniProt P9WFW3). Note: in the data most compounds retested in dose-response had high values.
T1 sequence (whole entry): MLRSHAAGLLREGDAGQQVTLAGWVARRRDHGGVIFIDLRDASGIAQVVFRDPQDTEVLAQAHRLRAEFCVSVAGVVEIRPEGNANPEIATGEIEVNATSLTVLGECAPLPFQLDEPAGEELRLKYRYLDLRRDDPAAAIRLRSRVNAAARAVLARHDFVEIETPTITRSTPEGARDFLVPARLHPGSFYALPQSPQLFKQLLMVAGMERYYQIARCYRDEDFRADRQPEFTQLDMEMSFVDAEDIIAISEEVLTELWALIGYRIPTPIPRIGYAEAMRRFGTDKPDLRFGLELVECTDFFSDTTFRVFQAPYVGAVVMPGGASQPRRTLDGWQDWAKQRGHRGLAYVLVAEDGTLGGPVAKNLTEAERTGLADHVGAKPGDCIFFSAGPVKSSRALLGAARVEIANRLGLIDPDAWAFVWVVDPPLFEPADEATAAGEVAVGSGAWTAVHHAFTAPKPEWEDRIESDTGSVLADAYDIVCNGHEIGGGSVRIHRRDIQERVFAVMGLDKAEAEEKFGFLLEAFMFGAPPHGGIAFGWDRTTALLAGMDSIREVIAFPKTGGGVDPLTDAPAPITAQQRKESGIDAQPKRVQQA
The assay can be described thus: Assay for Asp RNA synthetase-1 from Mycobacterium tuberculosis. Format: functional. Set-up: scale not given: direction of the effect not stated beside the values. The conditions noted are these: 30 µM.

In assay [2] the target is Shiga toxin 2 (Escherichia coli O157:H7) (UniProt P09385+P09386). Nature of the assay: E. coli 0.157:H7 Shiga Toxin SOP - stx2 screening assay. The format is functional. Set-up: scale not given: direction of the effect not stated beside the values. Conditions: 30 µM.

With `CC(C)c1cc(N2CCN(c3ccc(O)cc3)CC2)n2nccc2n1`, the figures for the Percent Effect in assay [1] and in assay [2] were -1.38% and 15%, respectively.
For `CC1=N[C@@]2(CC[C@@H]3CN(S(=O)(=O)N(C)C)C[C@@H]32)C(=O)N1CC(C)C`, in that order: 6.65% and -4.62%.
For `COCCn1nc(C(=O)N(C)Cc2cnn(C)c2)ccc1=O`, in that order: -3.74% and 9.25%.
The like results for `Cc1nn(C)c(C)c1C1CCCN1CC(=O)NC(C1CC1)C1CC1` (centres undefined) were, in that order, -3.8% and -0.393%.
`CC(C)C(=O)N1CCCC(c2cc(C(F)F)n3ncnc3n2)C1` (centres undefined): the Percent Effect in assay [1] was 1.92%; in assay [2], -11.7%.
The like results for `CN(C)Cc1nnc(C2CCN(c3nccc(N)n3)CC2)n1C1CC1` were, in that order, 2.12% and -41.2%.
The like results for `CCc1ncc(C(=O)N2CCCCC2Cn2cccn2)s1` (centres undefined) were, in that order, -4.28% and 15.5%.
For the compound `CC(=O)N1CCCCC1c1cc(C(=O)N2CCOCC2)[nH]n1` (centres undefined), the Percent Effect in assay [1] was -0.551%; in assay [2], 15.2%.
The like results for `O=C1CC(N(C(=O)c2ccc3[nH]c4c(c3c2)CCCC4)C2CC2)C(=O)N1` (centres undefined) were, in that order, 1.2% and -28.8%.
The like results for `Cc1csc(N2CCN(C(=O)Cc3ccc(C)s3)CC2)n1` were, in that order, -4.4% and 12.2%.
For `Cc1nnc(C2Cc3ccccc3CN2Cc2ncc(C(C)(C)C)o2)o1` (centres undefined), in that order: 0.807% and 8.47%.
With `CN1CCN(CC2CC2)C(=O)c2cnc(N3CCCCC3)nc21`, the Percent Effect is 3.69% in assay [1] and -8.64% in assay [2].
The like results for `O=C([C@H]1CCCO1)N1CCCC2(CCN(Cc3ccncc3)C2=O)C1` (some centres undefined) were, in that order, 3.8% and -9.24%.
The like results for `CC(Cn1cccn1)NC(=O)CCc1ccc(S(N)(=O)=O)cc1` (centres undefined) were, in that order, -2.91% and 11.3%.
With `COc1ccccc1OCC(=O)NS(=O)(=O)c1cc(F)ccc1F`, the Percent Effect in assay [1] is 0.145%; in assay [2] it was -7.87%.
For `CC(C)c1noc(CCCC(=O)NC2CCS(=O)(=O)C2)n1` (centres undefined), in that order: 0.955% and -17.4%.
For `CSc1ccc(S(=O)(=O)N2CCCCC2CCNC(C)=O)cc1` (centres undefined), in that order: 7.57% and -4.85%.
The like results for `O=C(c1ccco1)N1CCCC1C1CCN(Cc2ccccc2)CC1` (centres undefined) were, in that order, 4.64% and -11.3%.
For `COc1ccc(NC(=O)c2ccc(-n3ncc(C#N)c3N)cc2)cn1`, the Percent Effect was 1.4% in assay [1] and -48.1% in assay [2].
The like results for `O=C(c1cccc(S(=O)(=O)NCCCc2ncc[nH]2)c1)N1CCOCC1` were, in that order, 8.25% and -13.2%.
Consider `O=C(c1ccc(C2CCCO2)s1)N1CCS(=O)(=O)CC1` (centres undefined), for which the Percent Effect in assay [1] was 3.74%; in assay [2], -6.97%.
As for `COC(CNC(=O)N1CCC(n2cncn2)CC1)c1ccccc1` (centres undefined), the values for the Percent Effect in assay [1] and in assay [2] were -3.54% and 7.26%, respectively.
`CN(CCC#N)C(=O)CCOc1cccc(F)c1`: the Percent Effect in assay [1] is -3.59%; in assay [2], -25.6%.
The like results for `COc1ncnc2c1CCN(c1cc(C(F)(F)F)ncn1)CC2` were, in that order, 3.67% and -1.32%.
For `COCCN1CCN(Cc2cccc(C(N)=O)c2)CC1C` (centres undefined), in that order: -1.6% and -42.8%.
On to `Cc1cnn(C2CCCN(C(=O)c3cccc(Cn4ccnc4)c3)C2)c1` (centres undefined), for which the Percent Effect in assay [1] was 0.538%; in assay [2], -30.9%.
For `CS(=O)(=O)NCCCN1CCCC1c1ccccc1` (centres undefined), in that order: 2.4% and 10%.
Consider `COCC(=O)N(C)Cc1cccc(Cl)c1`, for which the figures for the Percent Effect in assay [1] and in assay [2] were -0.779% and -8.03%, respectively.
Regarding `CCOc1ccccc1C1CCCN1` (centres undefined), the Percent Effect is 2.67% in assay [1] and -3.4% in assay [2].
The like results for `O=C(NCc1ccco1)C1CCCN1Cc1nc(-c2ccco2)no1` (centres undefined) were, in that order, 3.58% and 23.3%.
For `Nc1nccc(N2CCC(Cc3ccccc3Cl)(C(=O)O)CC2)n1`, the Percent Effect in assay [1] is -0.368%; in assay [2], -4.46%.
The like results for `CC(Cn1cccn1)NC(=O)Nc1nnc(C2CC2)s1` (centres undefined) were, in that order, -7.13% and 7.79%.
In the case of `Cc1nc(CN2CCc3ncnc(-c4ccc(F)cc4)c3CC2)cs1`, the figures for the Percent Effect in assay [1] and in assay [2] were -0.199% and 5.58%, respectively.
The like results for `CCC1=N[C@@]2(CC[C@@H]3CN(CC4CC4)C[C@@H]32)C(=O)N1C` were, in that order, -1.79% and 6.84%.
For `COCC1CN(C(=O)C2=CCCCC2)Cc2cnn(CC3CC3)c21` (centres undefined), in that order: 0.918% and -7.05%.
For `CC(C)CNC(=O)Nc1ccc(CN2CCOC2=O)cc1`, in that order: 1.75% and -53.2%.
Turning to `Cc1ccsc1CNC(=O)Cc1c(C)nc2c(c1C)c(=O)[nH]n2C`, the Percent Effect in assay [1] is -4.18%; in assay [2] it was 23.7%.
On to `CCN(CC)C(=O)CCn1ncc2c(Cl)cccc21`, for which the Percent Effect in assay [1] is -1.07%; in assay [2], -23.7%.
For `Cc1ccc(C(=O)N2CCSCC2)cc1NC(=O)NCCO`, in that order: 0.137% and 5.64%.
For the compound `CCc1nnc2n1CCN(CC(=O)Nc1sccc1C#N)C2`, the Percent Effect in assay [1] was -0.787%; in assay [2], 24.4%.
For `Cn1ccc(C(=O)NC2CCC23CCN(C(=O)c2ccncc2)CC3)c1` (centres undefined), the Percent Effect in assay [1] is 0.319%; in assay [2] it was -10.5%.
For `c1csc(-c2noc(CCCN3CCCC3Cn3cccn3)n2)c1` (centres undefined), in that order: -1.67% and 15.3%.
Regarding `NC(=O)c1nnn(-c2ccc(Br)cc2)n1`, the Percent Effect in assay [1] is 3.66%; in assay [2] it was -41.8%.
Regarding `Cc1cnn(CC2CCCN2C(=O)c2ccc(OC(C)C)nc2)c1` (centres undefined), the Percent Effect in assay [1] is -4.48%; in assay [2], -35%.
For `CC(C)Nc1nc(N2CCCC2)nc2c1CN(C(C)C)CC2`, the Percent Effect is 2.18% in assay [1] and -118% in assay [2].
Consider `CN1CCN(C(=O)CC2CCN(CCc3ccccn3)CC2)CC1`, for which the results for the Percent Effect in assay [1] and in assay [2] were -2.94% and 8.24%, respectively.
The like results for `CC(C)Oc1ncnc2c1CCN(C(=O)c1cccn1C)CC2` were, in that order, -1.46% and -10.4%.
For `O=C1COC2(CCN(C(=O)c3ccco3)CC2)CN1Cc1ccccn1`, in that order: -2.5% and -3.41%.
Regarding `CCOc1ccc(CN(C)C(=O)NC(C)c2nncn2C)cc1` (centres undefined), the values for the Percent Effect in assay [1] and in assay [2] were 0.975% and -14.2%, respectively.
The like results for `CC(O)CN1CCC(CNCc2cccc(C(N)=O)c2)CC1` (centres undefined) were, in that order, -0.954% and 12.7%.
For `O=C(CCc1ccccc1)N1CCn2cc(CN3CCCC3)nc2C1`, in that order: 0.131% and -15.9%.
For `O=C(O)c1ccc(S(=O)(=O)Nc2ccc(Cl)c(F)c2)c(F)c1`, in that order: -0.533% and -14.1%.

Source of the values: ChEMBL document CHEMBL3988442, “University of Dundee, Small-Polar-MMV Screening Library” (2021).
